In PubChem BioAssay (NCATS):
Inconclusive results are not listed. Calls of active or inactive are those of the source. Unless noted, the call rests on the fitted dose curve; in most records, active means well fitted curve in the direction sought with a large enough effect; inconclusive means small, poorly fitted or top-dose-only effect, or another doubt; inactive means no such curve, though single readings can be large; an effect the other way counts as inactive or inconclusive.

Experiments:
[1] = target: Aldehyde dehydrogenase, mitochondrial (Homo sapiens) (UniProt P05091); assay: qHTS for Inhibitors of the Aldehyde Dehydrogenase Family (ALDH2) Confirmatory screens (AID 2061303; active means well fitted inhibition curve with a large enough effect; title and protocol of this record describe different tests; further: nearly all actives have a fitted effect of over 45% in size; further: potency means the concentration at half of the fitted maximal effect; on activity change, negative = inhibition: on the % scale 0 is the no-effect control and ±100 the full control effect)
[2] = qHTS for Inhibitors of the Aldehyde Dehydrogenase Family (ALDH1A2, ALDH1A3, ALDH2, ALDH3A1) (AID 2061307); further: nearly all actives have a fitted effect of over 50% in size; on Potency: test system not described further here; potency means the concentration at half of the fitted maximal effect; on activity change, negative = inhibition: on the % scale 0 is the no-effect control and ±100 the full control effect
[3] = target: Aldehyde dehydrogenase, mitochondrial (Homo sapiens) (UniProt P05091); assay: qHTS for Inhibitors of the Aldehyde Dehydrogenase Family (ALDH2) Primary screen (AID 2061308); further: nearly all actives have a fitted effect of over 55% in size; further: potency means the concentration at half of the fitted maximal effect;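 on activity change, negative = inhibition: plate controls were vehicle for no effect and reference inhibitor for full effect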
[4] = target: Retinaldehyde dehydrogenase 3 (Homo sapiens) (UniProt P47895); assay: qHTS for Inhibitors of the Aldehyde Dehydrogenase Family (ALDH1A3) Confirmatory screens (AID 2061311); further: nearly all actives have a fitted effect of over 60% in size; further: potency means the concentration at half of the fitted maximal effect; on activity change, negative = inhibition: on the % scale 0 is the no-effect control and ±100 the full control effect
[5] = target: Retinal dehydrogenase 2 (Homo sapiens) (UniProt O94788); assay: qHTS for Inhibitors of the Aldehyde Dehydrogenase Family (ALDH1A2) Confirmation screens (AID 2061314); further: nearly all actives have a fitted effect of over 65% in size; further: potency means the concentration at half of the fitted maximal effect
[6] = target: Retinaldehyde dehydrogenase 3 (Homo sapiens) (UniProt P47895); assay: qHTS for Inhibitors of the Aldehyde Dehydrogenase Family (ALDH1A3) Primary screen (AID 2061315);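 further: plate controls were DMSO vehicle for no effect and reference inhibitor for full effect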
[7] = target: Aldehyde dehydrogenase 1A1 (Homo sapiens) (UniProt P00352); assay: qHTS for Inhibitors of the Aldehyde Dehydrogenase Family (ALDH1A1) Confirmatory screens (AID 2061316); further: nearly all actives have a fitted effect of over 65% in size; further: potency means the concentration at half of the fitted maximal effect; on activity change, negative = inhibition: on the % scale 0 is the no-effect control and ±100 the full control effect

CCOC(=O)c1cccc(-n2cnc(/C=C3\NC(=O)N(CC(=O)O)C3=O)c2)c1
inactive: Potency [1] | Potency [2] | Potency [3] | Potency [4] | Potency [5] | Potency [6] | Potency [7]

O=C(O)c1ccc(S(=O)(=O)N[C@H](Cc2ccc(C(F)(F)F)cc2)C(=O)O)cc1
inactive: Potency [1] | Potency [2] | Potency [3] | Potency [4] | Potency [5] | Potency [6] | Potency [7]

Cc1ccccc1C[C@H](C(=O)O)N1C(=O)c2ccc(C(=O)O)cc2C1=O
inactive: Potency [1] | Potency [2] | Potency [3] | Potency [4] | Potency [5] | Potency [6] | Potency [7]

CCCCN(CCCNC(=S)NCCCc1cnc[nH]1)c1ccc(Br)cn1
inactive: Potency [3] | Potency [6] | Potency [7]
active: Potency [1] 22.4 µM | Potency [2] 12.6 µM | Potency [4] 14.1 µM | Potency [5] 8.96 µM

CC(=O)N(C(C)=O)n1c(C)nc2sc3c(c2c1=O)CCNC3
inactive: Potency [1] | Potency [2] | Potency [3] | Potency [4] | Potency [5] | Potency [6] | Potency [7]

C=C1C(=O)O[C@H]2C[C@@H](C)[C@@H]3CCC(=O)[C@@]3(C)C[C@H]12
active: Potency [2] 20.1 µM | Potency [4] 14.2 µM
inactive: Potency [1] | Potency [3] | Potency [5] | Potency [6] | Potency [7]

COc1ccc(-c2csc(N3CCC(C(N)=O)CC3)n2)cc1
inactive: Potency [1] | Potency [2] | Potency [3] | Potency [4] | Potency [5] | Potency [6] | Potency [7]

CCCCNc1ccc(C(=O)OCCN(CC)CC)cc1
inactive: Potency [1] | Potency [2] | Potency [3] | Potency [4] | Potency [5] | Potency [6] | Potency [7]

O=C(C1CCN(c2nc(-c3ccc(Br)cc3)cs2)CC1)N1CCNCC1
active: Potency [7] 25.2 µM
inactive: Potency [1] | Potency [2] | Potency [3] | Potency [4] | Potency [5] | Potency [6]

COc1ccc(C2=Nn3c(nnc3-c3cc(OC)cc(OC)c3)SC2)cc1
inactive: Potency [1] | Potency [2] | Potency [3] | Potency [4] | Potency [5] | Potency [6] | Potency [7]

N#Cc1ccc(-c2ccc(C3Nc4ccccc4C(=O)N3O)o2)cc1 (stereo unspecified)
active: Potency [1] 1.26 µM | Potency [2] 3.18 µM | Potency [3] 1.26 µM | Potency [4] 5.04 µM | Potency [5] 3.18 µM | Potency [7] 3.57 µM
inactive: Potency [6]

O=C(NC1CCCc2c1cnn2-c1ccc(F)cc1F)c1ccccn1 (stereo unspecified)
inactive: Potency [1] | Potency [2] | Potency [3] | Potency [4] | Potency [5] | Potency [6] | Potency [7]

CCC(=O)C1CCCN(C(=O)CC(c2ccc3c(c2)OCO3)c2c(O)cc(OC)cc2OC)C1 (stereo unspecified)
inactive: Potency [1] | Potency [2] | Potency [3] | Potency [4] | Potency [5] | Potency [6] | Potency [7]

Cc1cc2c(s1)c1cnn(Cc3c(Cl)ccc(C)c3F)c(=O)c1n2C
inactive: Potency [1] | Potency [2] | Potency [3] | Potency [4] | Potency [5] | Potency [6] | Potency [7]

CC(=O)SCC(CC(=O)c1ccc(C)cc1)C(=O)O (stereo unspecified)
inactive: Potency [1] | Potency [2] | Potency [3] | Potency [4] | Potency [5] | Potency [6] | Potency [7]

CC(C)(C)c1ccc(C[C@H](C(=O)O)N2C(=O)c3ccc(C(=O)O)cc3C2=O)cc1
inactive: Potency [1] | Potency [2] | Potency [3] | Potency [4] | Potency [5] | Potency [6] | Potency [7]

Cc1nc(C)c(-c2ccc3ncnc(NCc4ncc[nH]4)c3c2)s1
inactive: Potency [1] | Potency [2] | Potency [3] | Potency [4] | Potency [5] | Potency [6] | Potency [7]

CCOc1ccccc1-c1nnc2n1N=C(c1ccc(OC)cc1)CS2
active: Potency [2] 7.94 µM | Potency [7] 17.9 µM
inactive: Potency [1] | Potency [3] | Potency [4] | Potency [5] | Potency [6]

O=C(CSc1nnc(-c2cccc(S(=O)(=O)N3CCCC3)c2)n1-c1ccccc1)Nc1ccc(F)cc1
inactive: Potency [1] | Potency [2] | Potency [3] | Potency [4] | Potency [5] | Potency [6] | Potency [7]

Cc1ccc2nc(-c3ccccn3)c(Nc3ccccc3C)n2c1
inactive: Potency [1] | Potency [2] | Potency [3] | Potency [4] | Potency [5] | Potency [6] | Potency [7]

N#Cc1c(-c2csc(-c3no[n+]([O-])c3C#N)c2)no[n+]1[O-]
inactive: Potency [3] | Potency [6]
active: Potency [1] 14.1 µM | Potency [2] 6.34 µM | Potency [4] 12.7 µM | Potency [5] 2.25 µM | Potency [7] 11.3 µM

O=S1(=O)N=C(Oc2ccccc2)c2ccccc21
inactive: Potency [1] | Potency [2] | Potency [3] | activity change, negative = inhibition [4] -14.1% [at 0.022 µM] | Potency [5] | Potency [6] | Potency [7]

Cc1noc(C)c1-c1csc(N2CCC(C(N)=O)CC2)n1
inactive: Potency [1] | Potency [2] | Potency [3] | Potency [4] | Potency [5] | Potency [6] | Potency [7]
